The structures appear in SMILES notation. Results filed as inconclusive are left out. A call without a number means that no potency is given here. Activity calls are given as the source filed them. Calls come from the whole dose curve; as a rule, active = well fitted inhibition curve with a large enough effect; inconclusive = small, poorly fitted or top-dose-only effect; inactive = no such curve, though single readings can be large or run the other way. Where a SMILES comes first, the peptide text is derived from it. [ ]: non-standard residue; d: D form. pGlu = O=C1CC[C@@H](C(=O)O)N1

Assay [1] can be described thus: qHTS assay for measurement of the activity of small molecule inhibitors on Zika virus induced Caspase-3 activity in human iPSC derived neural progenitor cells (hNPCs) (AID 1224857). Note: nearly all actives have a fitted effect of over 65% in size. The essentials: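 Pretreat hNPCs with compound 1 h; infect ZIKV 2 FFU/cell; 6 h 37 C, 5% CO2; Caspase-Glo 3/7, 30 min RT; luminescence; normalize to no-virus and virus-only wells.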
Background: In qHTS, concentration-response curves come from the screen itself.

The nature of assay [2]: qHTS assay for measurement of the activity of small molecule inhibitors on Zika virus induced Caspase-3 activity in human astrocytoma cells (AID 1224859). In a few lines:
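Human SNB-19 astrocytoma cells in RPMI 1640 with 10% FBS receive compound one hour ahead of Zika virus at 2 FFU/cell. After 6 h infection, caspase-3/7 activity is detected by Caspase-Glo luminescence.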

As to `CC(C)NCCCC1(C(N)=O)c2ccccc2-c2ccccc21`, the Potency entry in assay [1] was “inactive”. The compound was classed as inactive in assay [2].

In the case of `CN(C)[C@@H]1C(=O)C(C(N)=O)=C(O)[C@@]2(O)C(=O)C3=C(O)c4c(O)cccc4C[C@H]3C[C@@H]12`, in assay [1], the Potency entry is “inactive”. Moreover, the outcome in assay [2] was inactive.

Consider `COC(=O)c1cc(S(N)(=O)=O)ccc1OC`, for which the Potency entry in assay [1] was “inactive”. Also, the result in assay [2] was inactive.

Regarding `O=C(O)Cn1c(=O)n(Cc2ccc(Br)cc2F)c(=O)c2ccc(Cl)cc21`, the Potency result in assay [1] was “inactive”. Besides, the outcome in assay [2] was inactive.

With `C/C(=C(/OCCOc1ccc(Cl)cc1)c1ccc(Cl)cc1Cl)n1ccnc1`, the Potency result in assay [1] was “inactive”. Besides, the result in assay [2] was inactive.

As to `CC(=O)O[C@@H]1CC2C3CCc4cc(OC(=O)c5ccccc5)ccc4C3CCC2(C)[C@H]1OC(C)=O` (stereo partly specified), the Potency entry in assay [1] is “inactive”. Also, the compound was called inactive in assay [2].

As to `O=C(OCCN1CCOCC1)c1cccnc1Nc1cccc(C(F)(F)F)c1`, in assay [1], the Potency entry is “inactive”. The compound was classed as inactive in assay [2].

Take `Nc1ccc([N+](=O)[O-])c(C(F)(F)F)c1`: the Potency entry in assay [1] was “inactive”. For the same compound, in assay [2], the outcome was inactive.

`CCOC(=O)C(=O)CCCCCCl`: the Potency result in assay [1] was “inactive”. In addition, the result in assay [2] was inactive.

Turning to `CC(C)(C)C1CCC(CC2=C(O)c3ccccc3C(=O)C2=O)CC1` (stereo unspecified), the Potency result in assay [1] was “inactive”. Further, the call in assay [2] was inactive.

As to `CC(C)(Oc1ccc(Cl)cc1)C(=O)OCCCOC(=O)C(C)(C)Oc1ccc(Cl)cc1`, the Potency result in assay [1] is “inactive”. The outcome in assay [2] was inactive.

Turning to `C/C(=N/NC(=O)c1ccncc1)C(=O)O`, in assay [1], the Potency result is “inactive”. Further, in assay [2], the compound was called inactive.

As for `CC(=O)OC[C@H]1O[C@@H](OC(C)=O)[C@H](OC(C)=O)[C@@H]1OC(C)=O`, the Potency entry in assay [1] was “inactive”. Moreover, the result in assay [2] was inactive.

For the compound `CCC(=O)O[C@]1(C(=O)COC)[C@@H](C)C[C@H]2[C@@H]3CCC4=CC(=O)C=C[C@]4(C)C3(F)[C@@H](O)C[C@@]21C` (stereo partly specified), the Potency entry in assay [1] is “inactive”. The compound was classed as inactive in assay [2].

Take `COc1ccccc1N1CCN(CC(O)COc2cc(OC)c(OC)c(OC)c2)CC1` (stereo unspecified): in assay [1], the Potency result was “inactive”. The call in assay [2] was inactive.

In the case of `CN1CCCN(C(c2ccccc2)c2ccc(Cl)cc2)CC1` (stereo unspecified), in assay [1], the Potency result was “inactive”. Besides, in assay [2], the result was inactive.

Consider `CN(C)CCCOC1(Cc2ccccc2)CCCCCC1`, for which the Potency entry in assay [1] is “inactive”. The outcome in assay [2] was inactive.

In the case of `CCCCOCCOC(=O)c1cccnc1`, in assay [1], the Potency entry is “inactive”. In assay [2], the compound was called inactive.

In the case of `COc1ccc2c(c1)c(CC(=O)OC/C=C(\C)CC/C=C(\C)CCC=C(C)C)c(C)n2C(=O)c1ccc(Cl)cc1`, the Potency entry in assay [1] is “inactive”. Besides, the compound was called inactive in assay [2].

On to `CCN(CC)CC(=O)Nc1c(C)cccc1C(=O)OC`, for which the Potency result in assay [1] is “inactive”. Also, the result in assay [2] was inactive.

`O=C1NC(c2ccccc2)(c2ccccc2)C(=O)N1COP(=O)(O)O`: in assay [1], the Potency entry is “inactive”. In assay [2], the outcome was inactive.

Regarding `CC[N+]1(CC)CCC(=C(c2ccccc2)c2ccccc2)C1C` (stereo unspecified), in assay [1], the Potency entry is “inactive”. In addition, in assay [2], the result was inactive.

`Nc1nc2ccccc2n1Cc1ccc(F)cc1`: the Potency result in assay [1] is “inactive”. For the same compound, the result in assay [2] was inactive.

For the compound `Oc1ccccc1-c1nnco1`, the Potency entry in assay [1] was “inactive”. Besides, the compound was called inactive in assay [2].

In the case of `Nc1ccc2c(c1)CN1C(=O)c3ccccc3C1=N2`, in assay [1], the Potency result was “inactive”. Besides, the compound was called inactive in assay [2].

In the case of `CCNC(=O)[C@@H]1CCCN1C(=O)[C@H](CCCN=C(N)N)NC(=O)[C@H](CC(C)C)NC(=O)CNC(=O)[C@H](Cc1ccc(O)cc1)NC(=O)[C@H](CO)NC(=O)[C@H](Cc1c[nH]c2ccccc12)NC(=O)[C@H](Cc1cnc[nH]1)NC(=O)[C@@H]1CCC(=O)N1` ([pGlu]HWSYGLRP-NHEt), in assay [1], the Potency result was “inactive”. For the same compound, the call in assay [2] was inactive.

`CN1Cc2cc(C(=O)N3CCC(C4CCNCC4)CC3)ccc2N[C@@H](CC(=O)O)C1=O`: the Potency entry in assay [1] was “inactive”. Besides, in assay [2], the compound was classed as inactive.

For the compound `NS(=O)(=O)c1ccc(N2CCCCS2(=O)=O)cc1`, in assay [1], the Potency entry is “inactive”. In addition, the compound was called inactive in assay [2].

Regarding `COc1ccc(-n2nc(CCC(=O)N(C)O)cc2-c2ccc(Cl)cc2)cc1`, the Potency result in assay [1] is “inactive”. Besides, the result in assay [2] was inactive.

For the compound `COC(=O)/C=C(/C)N`, in assay [1], the Potency entry is “inactive”. Besides, in assay [2], the outcome was inactive.

For the compound `CCOC(=O)c1ccc(O)c(O)c1`, the Potency entry in assay [1] was “inactive”. Moreover, the result in assay [2] was inactive.

As for `CCN(CC)CC(=O)Oc1ccc(NC(C)=O)cc1`, the Potency entry in assay [1] is “inactive”. The outcome in assay [2] was inactive.

Regarding `N#Cc1cc(NC(=O)C(=O)O)c(Cl)c(NC(=O)C(=O)O)c1`, in assay [1], the Potency entry is “inactive”. In addition, the result in assay [2] was inactive.

In the case of `CC(C)C[C@@H]1[C@H](c2ccccc2)OC(=O)N1CCCN1CCCCCC1`, in assay [1], the Potency entry was “inactive”. Also, in assay [2], the result was inactive.

On to `CCc1cccc2c(CCO)c[nH]c12`, for which, in assay [1], the Potency entry is “inactive”. Besides, the compound was called inactive in assay [2].

Turning to `CN1CCN(N)CC1`, the Potency result in assay [1] was “inactive”. For the same compound, in assay [2], the compound was called inactive.

In the case of `O=C1CC(c2ccc(Cl)cc2)CC(=O)N1`, the Potency entry in assay [1] is “inactive”. For the same compound, the compound was classed as inactive in assay [2].

For `Fc1ccc(C(c2ccc(F)cc2)N2CCNCC2)cc1`, in assay [1], the Potency result was “inactive”. Further, the result in assay [2] was inactive.

As for `CCOC(=O)N1CCC(Nc2ccc(Cl)cc2N)CC1`, the Potency result in assay [1] is “inactive”. The call in assay [2] was inactive.

As for `Cc1cc(CCCOc2c(C)cc(-c3noc(C(F)(F)F)n3)cc2C)on1`, the Potency entry in assay [1] was “inactive”. In addition, the result in assay [2] was inactive.

With `COC(=O)[C@H]1[C@H]2C[C@@H]3c4[nH]c5cc(OC)ccc5c4CCN3C[C@H]2C[C@@H](OC(=O)/C=C/c2ccc(O)c(OC)c2)[C@@H]1OC`, in assay [1], the Potency entry was “inactive”. Further, the call in assay [2] was inactive.

Take `O=C(CCCl)NCc1ccccc1`: in assay [1], the Potency result was “inactive”. Moreover, in assay [2], the call was inactive.

As to `CN1N=C(C(N)=O)CCC1=O`, the Potency entry in assay [1] was “inactive”. Further, the result in assay [2] was inactive.

Take `CC[C@@]1(O)C(=O)OCc2c1cc1n(c2=O)Cc2c-1nc1ccccc1c2/C=N/OC(C)(C)C`: the Potency entry in assay [1] was “inactive”. Also, the compound was classed as inactive in assay [2].

In the case of `CC(C)(C)c1ccc(C(=O)CCCCl)cc1`, the Potency entry in assay [1] was “inactive”. Besides, the outcome in assay [2] was inactive.

In the case of `O=C(C1CCCCC1)N1CC(=O)N2CCCc3ccccc3C2C1` (stereo unspecified), in assay [1], the Potency result was “inactive”. For the same compound, the compound was called inactive in assay [2].

As to `CCN1CCCC1CN` (stereo unspecified), the Potency result in assay [1] was “inactive”. Moreover, the result in assay [2] was inactive.

In the case of `CNC(=O)c1c(I)c(NC(C)=O)c(I)c(C(=O)O)c1I`, the Potency result in assay [1] is “inactive”. For the same compound, the compound was called inactive in assay [2].

These data come from PubChem BioAssay (NCATS).
